# Key:
# Assay in all cases: DAPPL (digital affinity profiling via proximity ligation, sequencing); 10 mM Tris-HCl pH 7.5, 50 mM NaCl, 1 mM DTT, 4% glycerol, room temperature, 30 min; GST-TFs on glutathione beads, 16-mer random dsDNA library, 0.1% formaldehyde crosslink after washing; high values mean tight binding
# Conditions in all cases: protein: recombinant; tags: N-terminal GST; dsDNA, one strand shown
# FLI1 = biological target: T1, FLI1 (Homo sapiens, UniProt Q01543 1-452)
# T1 sequence: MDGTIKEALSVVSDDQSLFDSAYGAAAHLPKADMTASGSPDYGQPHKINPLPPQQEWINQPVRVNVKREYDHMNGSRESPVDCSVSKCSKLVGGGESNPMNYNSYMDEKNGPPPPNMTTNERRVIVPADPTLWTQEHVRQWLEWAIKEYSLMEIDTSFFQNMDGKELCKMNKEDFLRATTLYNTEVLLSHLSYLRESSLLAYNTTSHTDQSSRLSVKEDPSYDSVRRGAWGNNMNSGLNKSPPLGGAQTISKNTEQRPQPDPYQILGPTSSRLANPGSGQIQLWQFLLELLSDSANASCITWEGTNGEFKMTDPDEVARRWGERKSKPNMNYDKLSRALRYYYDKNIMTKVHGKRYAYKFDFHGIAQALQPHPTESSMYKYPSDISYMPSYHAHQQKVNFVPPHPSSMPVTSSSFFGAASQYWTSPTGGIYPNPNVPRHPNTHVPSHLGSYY
# How it was run: (§1)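 Yeast served to express human transcription factors as GST fusions, which were then captured on glutathione beads and labelled with DNA barcodes. Pooled with a tag-only sample, they were incubated with 200 nmole of a 16-mer random double-stranded DNA library for 30 min at room temperature in Tris/NaCl/DTT/glycerol buffer, washed, crosslinked with 0.1% formaldehyde, ligated by proximity, amplified by PCR and sequenced. Dividing each hexamer's read frequency for a factor by its frequency for the tag-only sample gives the binding signal.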
# GABPA = biological target: T2, GABPA (Homo sapiens, UniProt Q06546 1-454)
# T2 sequence: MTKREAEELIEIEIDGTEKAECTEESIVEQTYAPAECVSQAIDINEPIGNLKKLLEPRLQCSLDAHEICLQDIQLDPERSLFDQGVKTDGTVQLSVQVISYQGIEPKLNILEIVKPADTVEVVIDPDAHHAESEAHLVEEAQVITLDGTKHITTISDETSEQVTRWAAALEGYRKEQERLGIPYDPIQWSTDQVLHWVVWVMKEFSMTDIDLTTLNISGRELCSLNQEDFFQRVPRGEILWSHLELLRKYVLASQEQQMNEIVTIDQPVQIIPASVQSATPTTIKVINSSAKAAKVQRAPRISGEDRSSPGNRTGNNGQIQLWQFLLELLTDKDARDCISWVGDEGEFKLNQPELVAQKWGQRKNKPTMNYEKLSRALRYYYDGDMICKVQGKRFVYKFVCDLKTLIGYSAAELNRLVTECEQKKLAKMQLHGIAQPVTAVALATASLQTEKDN
# How it was run: as §1
# ERG = biological target: T3, ERG (Homo sapiens, UniProt P11308 1-479)
# T3 sequence: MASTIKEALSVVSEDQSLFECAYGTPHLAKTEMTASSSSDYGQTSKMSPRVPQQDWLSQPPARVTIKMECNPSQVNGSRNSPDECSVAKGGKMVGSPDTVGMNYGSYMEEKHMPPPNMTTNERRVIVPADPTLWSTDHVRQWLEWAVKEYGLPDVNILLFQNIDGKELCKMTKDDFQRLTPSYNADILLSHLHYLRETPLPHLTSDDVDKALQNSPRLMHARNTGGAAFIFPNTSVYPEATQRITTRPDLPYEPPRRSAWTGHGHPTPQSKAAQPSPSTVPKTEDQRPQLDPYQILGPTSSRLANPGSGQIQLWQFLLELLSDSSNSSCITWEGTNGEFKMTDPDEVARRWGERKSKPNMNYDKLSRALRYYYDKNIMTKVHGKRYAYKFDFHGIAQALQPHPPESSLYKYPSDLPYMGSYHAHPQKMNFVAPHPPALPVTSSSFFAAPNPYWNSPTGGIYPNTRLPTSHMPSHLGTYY
# How it was run: as §1
# ELF1 = ELF1 (Homo sapiens, UniProt P32519 1-619)
# Chain of ELF1 (P32519 whole entry): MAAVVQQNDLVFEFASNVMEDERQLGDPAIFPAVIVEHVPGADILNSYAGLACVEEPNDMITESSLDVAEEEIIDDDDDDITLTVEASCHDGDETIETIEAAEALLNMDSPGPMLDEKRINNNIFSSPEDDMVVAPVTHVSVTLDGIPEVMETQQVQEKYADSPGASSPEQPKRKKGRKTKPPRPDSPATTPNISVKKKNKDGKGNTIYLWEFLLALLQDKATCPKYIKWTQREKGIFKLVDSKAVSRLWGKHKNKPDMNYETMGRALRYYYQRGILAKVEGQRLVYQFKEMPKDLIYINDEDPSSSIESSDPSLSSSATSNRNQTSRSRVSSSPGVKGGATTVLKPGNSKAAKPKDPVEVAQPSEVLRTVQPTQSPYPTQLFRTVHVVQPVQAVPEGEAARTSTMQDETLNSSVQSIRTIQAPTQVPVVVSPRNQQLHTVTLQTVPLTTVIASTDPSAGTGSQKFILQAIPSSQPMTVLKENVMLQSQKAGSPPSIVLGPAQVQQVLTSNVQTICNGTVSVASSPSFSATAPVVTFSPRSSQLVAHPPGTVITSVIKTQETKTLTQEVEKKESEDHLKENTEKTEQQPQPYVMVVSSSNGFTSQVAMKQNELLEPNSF
# How it was run: as §1
# EHF = biological target: T4, EHF (Homo sapiens, UniProt Q9NZC4 1-300)
# T4 sequence: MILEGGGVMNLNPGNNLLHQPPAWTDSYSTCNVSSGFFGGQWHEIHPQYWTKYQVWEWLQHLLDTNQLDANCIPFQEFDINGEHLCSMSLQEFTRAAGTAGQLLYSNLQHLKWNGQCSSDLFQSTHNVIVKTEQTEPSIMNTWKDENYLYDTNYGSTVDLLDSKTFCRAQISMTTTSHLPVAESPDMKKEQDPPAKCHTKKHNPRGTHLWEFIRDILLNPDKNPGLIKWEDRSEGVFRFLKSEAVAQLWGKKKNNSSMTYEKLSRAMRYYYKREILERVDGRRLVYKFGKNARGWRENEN
# How it was run: as §1
# SPIB = SPIB (Homo sapiens, UniProt Q01892 1-262)
# Chain of SPIB (Q01892 whole entry): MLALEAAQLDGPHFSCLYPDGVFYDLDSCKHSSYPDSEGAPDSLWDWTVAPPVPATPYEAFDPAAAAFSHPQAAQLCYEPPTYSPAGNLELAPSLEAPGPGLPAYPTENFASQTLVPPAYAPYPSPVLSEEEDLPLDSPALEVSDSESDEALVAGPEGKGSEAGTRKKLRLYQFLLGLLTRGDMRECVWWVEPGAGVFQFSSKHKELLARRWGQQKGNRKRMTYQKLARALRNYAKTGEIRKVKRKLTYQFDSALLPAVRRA
# How it was run: as §1
# ELK3 = biological target: T5, ELK3 (Homo sapiens, UniProt P41970 1-407)
# T5 sequence: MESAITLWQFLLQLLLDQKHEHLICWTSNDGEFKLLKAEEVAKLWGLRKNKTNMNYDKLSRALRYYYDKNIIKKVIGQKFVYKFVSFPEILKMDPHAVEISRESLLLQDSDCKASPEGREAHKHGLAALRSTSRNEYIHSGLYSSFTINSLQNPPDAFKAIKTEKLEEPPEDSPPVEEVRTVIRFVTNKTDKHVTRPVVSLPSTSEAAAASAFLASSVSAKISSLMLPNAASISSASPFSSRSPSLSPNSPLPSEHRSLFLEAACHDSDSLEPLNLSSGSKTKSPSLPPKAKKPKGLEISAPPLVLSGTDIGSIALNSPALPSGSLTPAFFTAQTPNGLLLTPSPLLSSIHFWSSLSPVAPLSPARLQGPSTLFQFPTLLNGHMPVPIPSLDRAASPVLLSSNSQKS
# How it was run: as §1
# SPIC = biological target: T6, SPIC (Homo sapiens, UniProt Q8N5J4 1-248)
# T6 sequence: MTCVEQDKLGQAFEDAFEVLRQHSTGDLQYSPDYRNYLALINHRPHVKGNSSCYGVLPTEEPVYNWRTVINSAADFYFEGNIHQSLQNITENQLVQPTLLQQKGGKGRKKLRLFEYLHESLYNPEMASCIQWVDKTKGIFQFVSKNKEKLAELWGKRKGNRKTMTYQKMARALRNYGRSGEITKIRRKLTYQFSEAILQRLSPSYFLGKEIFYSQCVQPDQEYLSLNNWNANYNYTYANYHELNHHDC
# How it was run: as §1
# ELF4 = ELF4 (Homo sapiens, UniProt Q99607 1-663)
# Chain of ELF4 (Q99607 whole entry): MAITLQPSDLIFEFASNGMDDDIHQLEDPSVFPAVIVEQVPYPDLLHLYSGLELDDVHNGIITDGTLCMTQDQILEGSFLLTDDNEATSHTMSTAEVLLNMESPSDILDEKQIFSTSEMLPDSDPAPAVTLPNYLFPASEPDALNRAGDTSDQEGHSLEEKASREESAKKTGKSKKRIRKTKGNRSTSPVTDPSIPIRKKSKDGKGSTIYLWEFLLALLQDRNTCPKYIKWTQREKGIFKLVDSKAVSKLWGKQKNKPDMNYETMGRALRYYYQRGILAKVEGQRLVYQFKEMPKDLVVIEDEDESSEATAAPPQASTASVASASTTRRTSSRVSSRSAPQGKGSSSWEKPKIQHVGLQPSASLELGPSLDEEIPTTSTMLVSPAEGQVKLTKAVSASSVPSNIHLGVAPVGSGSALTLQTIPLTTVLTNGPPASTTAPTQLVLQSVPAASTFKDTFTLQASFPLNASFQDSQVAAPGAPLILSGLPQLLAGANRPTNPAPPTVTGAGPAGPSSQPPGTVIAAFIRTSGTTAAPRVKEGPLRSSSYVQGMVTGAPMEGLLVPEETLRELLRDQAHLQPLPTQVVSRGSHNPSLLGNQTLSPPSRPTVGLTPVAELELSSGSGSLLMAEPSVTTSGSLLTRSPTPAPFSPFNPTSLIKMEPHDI
# How it was run: as §1
# ELK4 = biological target: T7, ELK4 (Homo sapiens, UniProt P28324-2 1-405)
# T7 sequence: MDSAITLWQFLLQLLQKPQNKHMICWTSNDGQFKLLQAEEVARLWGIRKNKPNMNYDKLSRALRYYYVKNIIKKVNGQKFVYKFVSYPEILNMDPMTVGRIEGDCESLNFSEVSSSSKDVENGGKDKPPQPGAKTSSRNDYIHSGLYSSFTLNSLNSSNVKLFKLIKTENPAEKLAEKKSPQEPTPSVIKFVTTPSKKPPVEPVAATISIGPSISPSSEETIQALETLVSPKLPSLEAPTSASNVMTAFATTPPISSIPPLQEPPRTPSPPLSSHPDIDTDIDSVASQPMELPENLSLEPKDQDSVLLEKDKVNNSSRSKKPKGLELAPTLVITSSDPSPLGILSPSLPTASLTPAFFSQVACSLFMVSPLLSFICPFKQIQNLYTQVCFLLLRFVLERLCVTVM
# How it was run: as §1
# ELF3 = biological target: T8, ELF3 (Homo sapiens, UniProt P78545 1-371)
# T8 sequence: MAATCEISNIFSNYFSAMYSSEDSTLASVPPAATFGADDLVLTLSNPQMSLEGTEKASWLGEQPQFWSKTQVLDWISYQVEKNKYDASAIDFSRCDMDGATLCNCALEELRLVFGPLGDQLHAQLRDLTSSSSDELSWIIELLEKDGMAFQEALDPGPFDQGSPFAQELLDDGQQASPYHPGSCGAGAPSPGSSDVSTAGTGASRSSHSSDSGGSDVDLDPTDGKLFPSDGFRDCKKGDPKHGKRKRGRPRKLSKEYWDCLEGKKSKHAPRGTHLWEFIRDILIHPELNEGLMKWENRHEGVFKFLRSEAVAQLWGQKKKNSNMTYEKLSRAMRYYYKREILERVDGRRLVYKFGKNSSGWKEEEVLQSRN
# How it was run: as §1
# ETV1 = ETV1 (Homo sapiens, UniProt P50549 1-477)
# Chain of ETV1 (P50549 whole entry): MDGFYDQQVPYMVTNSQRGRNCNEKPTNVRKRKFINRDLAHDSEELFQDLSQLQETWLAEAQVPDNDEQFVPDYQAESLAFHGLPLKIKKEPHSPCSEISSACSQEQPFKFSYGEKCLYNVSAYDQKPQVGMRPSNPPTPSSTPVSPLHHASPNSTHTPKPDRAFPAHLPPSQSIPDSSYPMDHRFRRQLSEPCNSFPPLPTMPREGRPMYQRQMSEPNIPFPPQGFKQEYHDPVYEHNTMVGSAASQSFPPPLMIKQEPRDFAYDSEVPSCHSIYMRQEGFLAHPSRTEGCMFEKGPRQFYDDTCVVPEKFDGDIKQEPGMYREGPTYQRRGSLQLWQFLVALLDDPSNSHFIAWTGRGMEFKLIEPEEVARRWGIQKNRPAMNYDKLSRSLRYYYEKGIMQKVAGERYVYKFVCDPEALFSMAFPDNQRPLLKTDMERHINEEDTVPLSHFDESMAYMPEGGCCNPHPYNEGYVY
# How it was run: as §1
# ERF = biological target: T9, ERF (Homo sapiens, UniProt P50548 1-548)
# T9 sequence: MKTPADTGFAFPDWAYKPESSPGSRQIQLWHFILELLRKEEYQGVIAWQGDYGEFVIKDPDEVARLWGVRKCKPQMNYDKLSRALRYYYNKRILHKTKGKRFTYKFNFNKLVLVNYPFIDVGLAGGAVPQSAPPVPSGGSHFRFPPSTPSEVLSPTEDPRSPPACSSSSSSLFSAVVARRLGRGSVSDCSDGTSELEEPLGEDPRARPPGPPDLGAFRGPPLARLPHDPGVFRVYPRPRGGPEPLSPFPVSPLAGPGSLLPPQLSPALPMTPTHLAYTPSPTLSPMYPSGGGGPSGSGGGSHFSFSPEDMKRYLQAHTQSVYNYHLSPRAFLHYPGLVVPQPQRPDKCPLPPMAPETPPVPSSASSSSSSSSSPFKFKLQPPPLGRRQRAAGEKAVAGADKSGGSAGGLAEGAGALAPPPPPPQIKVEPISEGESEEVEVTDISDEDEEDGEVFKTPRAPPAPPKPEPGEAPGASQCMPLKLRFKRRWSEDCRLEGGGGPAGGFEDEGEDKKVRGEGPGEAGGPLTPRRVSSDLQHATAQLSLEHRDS
# How it was run: as §1
# ETV3L = biological target: T10, ETV3L (Homo sapiens, UniProt Q6ZN32 1-361)
# T10 sequence: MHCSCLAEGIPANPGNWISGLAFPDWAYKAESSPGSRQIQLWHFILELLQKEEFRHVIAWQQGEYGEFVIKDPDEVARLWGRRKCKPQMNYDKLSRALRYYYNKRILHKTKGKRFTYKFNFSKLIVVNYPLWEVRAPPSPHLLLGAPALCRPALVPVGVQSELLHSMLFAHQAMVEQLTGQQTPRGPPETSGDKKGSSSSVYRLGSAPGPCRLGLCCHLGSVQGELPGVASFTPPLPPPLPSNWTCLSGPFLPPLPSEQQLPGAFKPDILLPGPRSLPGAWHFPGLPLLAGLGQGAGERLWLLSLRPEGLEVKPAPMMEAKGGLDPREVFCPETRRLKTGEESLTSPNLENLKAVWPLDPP
# How it was run: as §1
# ETS2 = biological target: T11, ETS2 (Homo sapiens, UniProt P15036 1-469)
# T11 sequence: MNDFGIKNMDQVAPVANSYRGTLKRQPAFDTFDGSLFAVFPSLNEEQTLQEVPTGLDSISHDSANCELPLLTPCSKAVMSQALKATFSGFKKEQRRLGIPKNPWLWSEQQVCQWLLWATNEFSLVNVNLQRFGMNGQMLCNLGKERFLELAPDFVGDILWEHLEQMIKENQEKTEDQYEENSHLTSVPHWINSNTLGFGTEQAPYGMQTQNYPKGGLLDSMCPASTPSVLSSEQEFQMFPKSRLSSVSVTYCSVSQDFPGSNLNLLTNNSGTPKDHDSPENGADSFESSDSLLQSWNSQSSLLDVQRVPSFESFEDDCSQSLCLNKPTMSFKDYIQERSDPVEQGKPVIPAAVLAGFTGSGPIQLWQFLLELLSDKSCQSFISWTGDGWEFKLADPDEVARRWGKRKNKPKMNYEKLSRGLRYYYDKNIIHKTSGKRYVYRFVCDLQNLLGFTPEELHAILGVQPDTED
# How it was run: as §1
# ETV7 = biological target: T12, ETV7 (Homo sapiens, UniProt Q9Y603 1-341)
# T12 sequence: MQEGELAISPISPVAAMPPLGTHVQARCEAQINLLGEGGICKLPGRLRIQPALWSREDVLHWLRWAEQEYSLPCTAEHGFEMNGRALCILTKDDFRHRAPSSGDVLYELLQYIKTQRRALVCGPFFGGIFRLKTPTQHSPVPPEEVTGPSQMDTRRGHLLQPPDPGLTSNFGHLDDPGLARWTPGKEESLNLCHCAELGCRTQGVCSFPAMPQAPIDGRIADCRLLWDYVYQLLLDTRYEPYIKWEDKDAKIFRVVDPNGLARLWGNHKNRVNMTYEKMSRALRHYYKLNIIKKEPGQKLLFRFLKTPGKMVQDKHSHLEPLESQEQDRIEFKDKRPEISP
# How it was run: as §1
# ETV3 = biological target: T13, ETV3 (Homo sapiens, UniProt P41162-2 1-143)
# T13 sequence: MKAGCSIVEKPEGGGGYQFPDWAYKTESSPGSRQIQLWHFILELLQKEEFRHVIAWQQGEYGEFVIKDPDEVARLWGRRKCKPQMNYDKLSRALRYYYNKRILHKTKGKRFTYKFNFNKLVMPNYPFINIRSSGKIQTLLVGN
# How it was run: as §1
# ETV6 = ETV6 (Homo sapiens, UniProt P41212 1-452)
# Chain of ETV6 (P41212 whole entry): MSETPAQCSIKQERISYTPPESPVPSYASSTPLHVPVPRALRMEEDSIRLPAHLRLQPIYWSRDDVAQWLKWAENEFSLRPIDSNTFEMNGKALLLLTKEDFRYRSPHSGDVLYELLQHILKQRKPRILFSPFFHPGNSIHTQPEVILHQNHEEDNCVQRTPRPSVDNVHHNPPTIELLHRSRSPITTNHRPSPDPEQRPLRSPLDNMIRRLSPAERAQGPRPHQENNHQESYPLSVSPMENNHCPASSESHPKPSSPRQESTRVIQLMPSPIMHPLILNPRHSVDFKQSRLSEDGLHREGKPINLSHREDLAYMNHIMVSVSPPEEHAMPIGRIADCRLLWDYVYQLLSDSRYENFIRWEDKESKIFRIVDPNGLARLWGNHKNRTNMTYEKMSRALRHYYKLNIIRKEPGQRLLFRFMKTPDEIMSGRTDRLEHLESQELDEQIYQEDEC
# How it was run: as §1
sequence,measurement,setting,value
TTGCCA,binding signal,FLI1,"1.07 fold enrichment (6-mer frequency, TF over GST control)"
same,binding signal,GABPA,"1.13 fold enrichment (6-mer frequency, TF over GST control)"
same,binding signal,ERG,"1.08 fold enrichment (6-mer frequency, TF over GST control)"
same,binding signal,ELF1,"1.03 fold enrichment (6-mer frequency, TF over GST control)"
same,binding signal,EHF,"1.12 fold enrichment (6-mer frequency, TF over GST control)"
same,binding signal,SPIB,"1.02 fold enrichment (6-mer frequency, TF over GST control)"
same,binding signal,ELK3,"1.05 fold enrichment (6-mer frequency, TF over GST control)"
same,binding signal,SPIC,"1.16 fold enrichment (6-mer frequency, TF over GST control)"
same,binding signal,ELF4,"1.07 fold enrichment (6-mer frequency, TF over GST control)"
same,binding signal,ELK4,"1.15 fold enrichment (6-mer frequency, TF over GST control)"
same,binding signal,ELF3,"1.17 fold enrichment (6-mer frequency, TF over GST control)"
same,binding signal,ETV1,"1.06 fold enrichment (6-mer frequency, TF over GST control)"
same,binding signal,ERF,"1.23 fold enrichment (6-mer frequency, TF over GST control)"
same,binding signal,ETV3L,"1 fold enrichment (6-mer frequency, TF over GST control)"
same,binding signal,ETS2,"1.05 fold enrichment (6-mer frequency, TF over GST control)"
same,binding signal,ETV7,"1.03 fold enrichment (6-mer frequency, TF over GST control)"
same,binding signal,ETV3,"1.12 fold enrichment (6-mer frequency, TF over GST control)"
same,binding signal,ETV6,"1.06 fold enrichment (6-mer frequency, TF over GST control)"
